Pf Dd2 growth: inhibitors of Plasmodium falciparum Dd2 growth; activity change, % at 10 µM; hit rate 2.3% among 94,000; P. falciparum Dd2 growth, SYBR Green, 72 h; stronger effect = lower value; AID 1159554; in the data active means activity change below about -80%; inconclusive means no clear call, values can overlap the other calls
C diff growth: C. difficile growth inhibition. Clostridium difficile clinical isolate growth, OD600, 24 h; stronger effect = lower value. growth activity, negative = inhibition, % at 16 µg/mL (by protocol). hit rate 0.25% among 86,000. AID 1259249;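 active means mean growth activity at or below -80% and every replicate also at or below -80%; inconclusive means mean at or below -80% but some replicate above -80%; inactive means mean growth activity above -80%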;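 further: 0% = DMSO wells and -100% = levofloxacin 16 µg/mL wells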
Active calls of the source: *; ? = inconclusive; · = no result given. Shown are actives, neighbours in structure and some others; about 2.4% of the full set was active somewhere.

SMILES	Pf Dd2 growth	C diff growth
C[C@@H]1CN([C@H](C)CO)C(=O)c2cc(NC(=O)CCCN(C)C)ccc2O[C@@H]1CN(C)CC1CCCCC1	-9.9	-5.8
O=C(C1CCCCC1)N1[C@@H](CO)[C@@H](c2ccccc2)C12CN(Cc1ccc(F)cc1)C2	-65.1	13.2
C[C@@H]1CN([C@@H](C)CO)C(=O)c2cc(NC(=O)c3ccncc3)ccc2O[C@@H](C)CCCCO[C@@H]1CN(C)C(=O)Nc1cccc2ccccc12	-84.0*	2.6
C[C@@H]1CCCCO[C@@H](CN(C)CC2CCCCC2)[C@H](C)CN([C@H](C)CO)C(=O)c2cc(NC(=O)Nc3ccc(F)cc3)ccc2O1	-89.9*	-6.1
COc1ccc2c3c(n(C)c2c1)[C@H](CO)N(S(C)(=O)=O)CC31CCN(C(=O)Nc2cccc(F)c2)CC1	-10.5	50.2
Cc1noc(C)c1NC(=O)Nc1cccc2c1O[C@H](CN(C)Cc1ccc(-c3ccccc3)cc1)[C@@H](C)CN([C@H](C)CO)C2=O	-21.5	-9.0
C[C@@H]1CCCCO[C@H](CN(C)C(=O)Nc2ccc(C(F)(F)F)cc2)[C@H](C)CN([C@@H](C)CO)C(=O)c2cc(NC(=O)Nc3ccc(C(F)(F)F)cc3)ccc2O1	-54.5	5.1
COc1cccc(CN2CCCCN3[C@H](CO)[C@@H](c4ccc(C#Cc5cccnc5)cc4)[C@H]3C2)c1	-86.2*	-2.6
C[C@@H]1CN([C@@H](C)CO)C(=O)c2c(c3ccccc3n2C)-c2ccccc2CO[C@@H]1CN(C)C(=O)[C@H](C)c1ccccc1	-87.5*	-2.8
Cc1noc(C)c1NC(=O)Nc1ccc2c(c1)C(=O)N([C@@H](C)CO)C[C@@H](C)[C@@H](CN(C)C)OCCCC[C@H](C)O2	6.4	-0.6
C[C@@H]1CN([C@H](C)CO)C(=O)c2cc(NS(=O)(=O)c3cn(C)cn3)ccc2O[C@@H](C)CCCCO[C@@H]1CN(C)CC1CC1	-26.3	-0.7
CC(C)OC(=O)N(C)C[C@H]1OCc2ccccc2-c2c(n(C)c3ccccc23)C(=O)N([C@H](C)CO)C[C@H]1C	-83.3*	·
COc1ccc(S(=O)(=O)N(C)C[C@H]2OCCCC[C@H](C)Oc3ccc(NS(=O)(=O)c4ccc(C)cc4)cc3C(=O)N([C@H](C)CO)C[C@@H]2C)cc1	-47.2	0.7
C[C@H](CO)N1C[C@H](C)[C@H](CN(C)S(=O)(=O)c2ccc(C(F)(F)F)cc2)OCc2ccccc2-c2ccccc2C1=O	-85.0*	4.7
Cc1noc(C)c1S(=O)(=O)Nc1ccc2c(c1)CC(=O)N([C@H](C)CO)C[C@H](C)[C@@H](CN(C)Cc1ccc(C(=O)Nc3ccccc3N)cc1)O2	-73.5	5.8
CNC[C@@H]1OCCCC[C@H](C)Oc2ccc(NC(=O)NC(C)C)cc2C(=O)N([C@H](C)CO)C[C@H]1C	27.4	1.7
C[C@H]1CN([C@@H](C)CO)C(=O)c2cc(N(C)C)ccc2O[C@@H]1CN(C)S(C)(=O)=O	-24.9	0.1
C[C@@H]1CCCCO[C@@H](CN(C)C(=O)Nc2cccc3ccccc23)[C@H](C)CN([C@H](C)CO)C(=O)c2cc(NC(=O)c3ccncc3)ccc2O1	-84.5*	3.4
Cc1nc(N2[C@H](CO)[C@H](c3ccccc3)[C@H]2CNCC2CCCC2)sc1C	-89.7*	26.6
CC(C)OC(=O)N(C)C[C@@H]1OCc2ccccc2-c2c(n(C)c3ccccc23)C(=O)N([C@H](C)CO)C[C@@H]1C	-16.3	·
COCC(=O)N1CCC2(CC1)CN(Cc1ccccc1F)[C@H](CO)c1[nH]c3cc(OC)ccc3c12	-88.6*	9.3
COc1ccccc1S(=O)(=O)N[C@@H]1C=C[C@@H](CC(=O)NCc2cc(F)cc(F)c2)O[C@H]1CO	-51.7	·
COCC#Cc1cnc2c(c1)C(=O)N([C@H](C)CO)C[C@@H](C)[C@H](CN(C)C(=O)c1ccc(F)cc1)O2	10.7	-5.7
O=C(C1CCOCC1)N1CC(=O)N2[C@H](CO)[C@H](c3ccc(C#Cc4cccc(F)c4)cc3)[C@@H]2C1	-1.0	1.7
Cc1ccc(S(=O)(=O)Nc2ccc3c(c2)CC(=O)N([C@H](C)CO)C[C@H](C)[C@@H](CN(C)Cc2ccc(C(=O)Nc4ccccc4N)cc2)O3)cc1	-85.4*	0.4
SMILES	Pf Dd2 growth	C diff growth
N#Cc1cccc(-c2ccc3c(c2)[C@H]2[C@H](CCN2C(=O)c2ccncc2)[C@@H](CO)N3)c1	-26.9	-2.8
Cc1cccc(S(=O)(=O)N2[C@@H]3CNC[C@H]2C3c2ccc(-c3ccncc3)cc2)c1 (stereo partly drawn)	-7.7	4.0
COc1ccc(NC(=O)N(C)C[C@H]2OCc3ccccc3-c3c(n(C)c4ccccc34)C(=O)N([C@@H](C)CO)C[C@@H]2C)c(OC)c1	-85.2*	-4.8
COc1ccc2c3c([nH]c2c1)[C@@H](CO)N(C(=O)C1CCCCC1)CC31CCN(C(=O)c2ccncc2)CC1	-35.6	4.8
C[C@@H]1CN([C@H](C)CO)C(=O)c2ccccc2-c2ccccc2CO[C@H]1CN(C)S(=O)(=O)c1ccc(C(F)(F)F)cc1	-51.7	2.9
COc1cccc(C#Cc2ccc([C@H]3[C@H](C#N)N(C(=O)C4CCCC4)[C@H]3CO)cc2)c1	-56.5	-6.7
Cc1ccc(S(=O)(=O)Nc2ccc3c(c2)C(=O)N([C@@H](C)CO)C[C@@H](C)[C@H](CN(C)C(=O)Nc2ccc(C(F)(F)F)cc2)OCCCC[C@@H](C)O3)cc1	4.7	1.1
CCCN(C)C[C@H]1OCCCC[C@@H](C)Oc2ccc(NS(=O)(=O)c3ccc(OC)cc3)cc2C(=O)N([C@@H](C)CO)C[C@H]1C	-87.9*	2.4
C[C@@H]1CCCCO[C@H](CN(C)Cc2ccc(C(F)(F)F)cc2)[C@H](C)CN([C@H](C)CO)C(=O)c2cc(NC(=O)Nc3ccccc3)ccc2O1	-74.0	0.5
CO[C@@H]1CN(C)C(=O)c2cc(NC(=O)Cc3ccccc3)ccc2OC[C@H](C)N(C(=O)c2ccccc2F)C[C@@H]1C	-82.1*	·
C[C@@H]1CN([C@@H](C)CO)C(=O)c2cc(C#CCc3ccccc3)cnc2O[C@H]1CN(C)C(=O)C1CCC1	-68.8	-0.4
C[C@H]1CN([C@@H](C)CO)C(=O)Cc2cc(NC(=O)Nc3ccccc3)ccc2O[C@H]1CN(C)C(=O)Nc1ccccc1	17.4	-1.4
N#Cc1ccc(-c2ccc3c(c2)[C@H]2[C@H](CCN2C(=O)c2ccncc2)[C@H](CO)N3)cc1	-9.8	-80.5*
CCC(=O)Nc1ccc2c(c1)OC[C@H](C)N(C(=O)C1CC1)C[C@@H](C)[C@@H](OC)CN(C)C2=O	-4.2	-6.8
Cc1noc(C)c1S(=O)(=O)N(C)C[C@H]1Oc2ccc(NS(=O)(=O)c3ccc(Cl)cc3)cc2CC(=O)N([C@@H](C)CO)C[C@H]1C	-16.6	1.9
